# Structures can show the parent of a compound that is named as a salt.
# Legend:
# Assay in all cases: thermal shift delta Tm vs DMSO control; higher = stronger stabilization (binding)
# Settings in all cases: 12.5 µM; protein concentration 2 µM
# LOC_OS01G57100-cb003 = system: LOC_OS01G57100-cb003
# How it was run: (§1)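 Thermal shift values come from differential scanning fluorimetry on purified rice kinase domains made in E. coli, with melting temperatures obtained from Boltzmann fits. Samples of 19.5 μl held 2 μM kinase, 100 mM potassium phosphate pH 7.5, 150 mM NaCl, 10% glycerol, 5 × SYPRO Orange and compound in DMSO, and were heated from 25°C to 95°C at 0.05°C/s. Each shift is a triplicate mean relative to the DMSO-only protein sample.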
# LOC_OS01G60330-cb001 = system: LOC_OS01G60330-cb001
# How it was run: as §1
# LOC_OS01G60700-cb002 = system: LOC_OS01G60700-cb002
# How it was run: as §1
# LOC_OS01G63280-cb003 = system: LOC_OS01G63280-cb003
# How it was run: as §1
# LOC_OS01G67340-cb003 = system: LOC_OS01G67340-cb003
# How it was run: as §1
# LOC_OS01G70970-cb002 = system: LOC_OS01G70970-cb002
# How it was run: as §1
# LOC_OS02G07810-cb001 = system: LOC_OS02G07810-cb001
# How it was run: as §1
# LOC_OS02G08530-cb003 = system: LOC_OS02G08530-cb003
# How it was run: as §1
# LOC_OS02G14120-cb001 = system: LOC_OS02G14120-cb001
# How it was run: as §1
# LOC_OS02G17970-cb001 = system: LOC_OS02G17970-cb001
# How it was run: as §1
# LOC_OS02G45750-cb003 = system: LOC_OS02G45750-cb003
# How it was run: as §1
# LOC_OS02G54510-cb004 = system: LOC_OS02G54510-cb004
# How it was run: as §1
# LOC_OS03G04050-cb001 = system: LOC_OS03G04050-cb001
# How it was run: as §1
# LOC_OS03G12390-cb001 = system: LOC_OS03G12390-cb001
# How it was run: as §1
# LOC_OS03G27990-cb004 = system: LOC_OS03G27990-cb004
# How it was run: as §1
# LOC_OS03G50450-cb001 = system: LOC_OS03G50450-cb001
# How it was run: as §1
# LOC_OS03G50810-cb003 = system: LOC_OS03G50810-cb003
# How it was run: as §1
# LOC_OS04G35114-cb001 = system: LOC_OS04G35114-cb001
# How it was run: as §1
# LOC_OS04G38480-cb003 = system: T1, LOC_OS04G38480-cb003
# T1 sequence (whole entry): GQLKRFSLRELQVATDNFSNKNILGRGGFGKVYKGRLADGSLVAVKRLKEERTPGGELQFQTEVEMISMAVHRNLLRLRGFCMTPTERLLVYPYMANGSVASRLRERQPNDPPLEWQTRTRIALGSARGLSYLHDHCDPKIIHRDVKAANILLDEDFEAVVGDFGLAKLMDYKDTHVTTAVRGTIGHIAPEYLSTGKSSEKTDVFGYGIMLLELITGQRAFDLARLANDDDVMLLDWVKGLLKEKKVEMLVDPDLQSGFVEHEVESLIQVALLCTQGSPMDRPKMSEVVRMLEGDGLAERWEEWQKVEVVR
# How it was run: as §1
# LOC_OS04G41100-cb001 = system: T2, LOC_OS04G41100-cb001
# T2 sequence (whole entry): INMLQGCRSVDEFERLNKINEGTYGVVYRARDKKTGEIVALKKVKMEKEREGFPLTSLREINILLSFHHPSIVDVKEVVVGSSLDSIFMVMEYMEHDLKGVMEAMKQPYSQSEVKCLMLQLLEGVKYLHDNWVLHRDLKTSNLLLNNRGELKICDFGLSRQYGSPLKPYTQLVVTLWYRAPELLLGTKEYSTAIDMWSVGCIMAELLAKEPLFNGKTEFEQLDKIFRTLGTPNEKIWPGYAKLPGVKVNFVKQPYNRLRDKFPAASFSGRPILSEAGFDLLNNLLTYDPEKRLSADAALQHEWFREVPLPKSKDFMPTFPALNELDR
# How it was run: as §1
# 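Further: purified Escherichia coli-expressed rice kinase domain construct.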
Structure (SMILES),thermal shift delta Tm (LOC_OS01G57100-cb003) [°C],thermal shift delta Tm (LOC_OS01G60330-cb001) [°C],thermal shift delta Tm (LOC_OS01G60700-cb002) [°C],thermal shift delta Tm (LOC_OS01G63280-cb003) [°C],thermal shift delta Tm (LOC_OS01G67340-cb003) [°C],thermal shift delta Tm (LOC_OS01G70970-cb002) [°C],thermal shift delta Tm (LOC_OS02G07810-cb001) [°C],thermal shift delta Tm (LOC_OS02G08530-cb003) [°C],thermal shift delta Tm (LOC_OS02G14120-cb001) [°C],thermal shift delta Tm (LOC_OS02G17970-cb001) [°C],thermal shift delta Tm (LOC_OS02G45750-cb003) [°C],thermal shift delta Tm (LOC_OS02G54510-cb004) [°C],thermal shift delta Tm (LOC_OS03G04050-cb001) [°C],thermal shift delta Tm (LOC_OS03G12390-cb001) [°C],thermal shift delta Tm (LOC_OS03G27990-cb004) [°C],thermal shift delta Tm (LOC_OS03G50450-cb001) [°C],thermal shift delta Tm (LOC_OS03G50810-cb003) [°C],thermal shift delta Tm (LOC_OS04G35114-cb001) [°C],thermal shift delta Tm (LOC_OS04G38480-cb003) [°C],thermal shift delta Tm (LOC_OS04G41100-cb001) [°C]
C[C@@H]1CN(C(=O)c2ccc(NC(=O)c3cc(O[C@H](C)c4c(Cl)ccc(F)c4Cl)c(N)nn3)cc2)C[C@H](C)N1 [Ensartinib (X-396)],4.79,-0.22,0.66,-0.05,7.25,0.84,0.09,2.29,12,0.57,6.54,3.48,-0.25,2.86,0.07,0.15,5,8.12,5.86,0.2
CNC(=O)c1cc(Oc2ccc(NC(=O)Nc3ccc(Cl)c(C(F)(F)F)c3)cc2)ccn1 [Sorafenib],3.62,3.63,0.58,9.12,1.48,1.77,1.92,1.8,2.47,2.3,4.5,1.47,0.48,1.7,0.3,1.22,1.02,1.71,3.55,0.99
CCCCCCCCc1ccc(CCC(N)(CO)CO)cc1 [Fingolimod (FTY720) HCl],0.23,0.41,0.6,-1.03,-0.42,-0.82,-1.73,-0.4,-0.78,-0.74,-0.8,-0.96,-0.79,-1.7,-0.42,-0.24,-1.68,-0.12,0.32,0.19
O=c1cc(N2CCOCC2)oc2c(-c3cccc4c3sc3ccccc34)cccc12,0.74,0.23,-0.43,-0.77,-0.51,-0.71,-0.42,0.52,0.46,0.12,1.11,0.33,0.66,-0.18,0.6,0.91,0.32,0.58,0.87,-0.31
Nc1ncc(-c2ccnc(Nc3ccncc3)n2)c(CC2CC2)n1,0.51,1.45,1.53,0.58,0.33,0.37,0.77,0.52,3.13,2.16,2.65,0.44,0.08,0.7,0.32,0.09,0.92,1.69,2.3,0.78
Oc1cc(CNC(=S)/C=C/c2cc(O)c(O)c(Br)c2)cc(O)c1O,7.83,17.7,-0.76,20,0.53,0.97,4.09,-1.06,-0.83,7.15,0.11,-0.88,0.71,0.57,0.49,0.42,0.39,-1.08,0,-0.03

# From the supplement of paper PMC9694430
